Screening results: PubChem BioAssay, National Center for Advancing Translational Sciences (NCATS)
In the library only some 12% were active in any assay of this set; here they are far more common.
BAZ2B block – blocks human BAZ2B | Potency, µM (series often up to 114 µM), inactives show at the highest dose activity change, negative = inhibition, actives largely listed as inhibitors | actives 4.4% (n = 360,000) | AID 504333 | AlphaScreen BAZ2B-H3K14Ac peptide displacement | Q9UIF8; further: on the % scale 0 is the no-effect control and ±100 the full control effect; nearly all actives have a fitted effect of over 60% in size
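BAZ2B 50 nM plus b-H3(5-23)K14Ac 50 nM, PBS pH 7.4/0.01% Tween-20, 30 min RT; compound added (max 110 uM), 30 min RT; streptavidin donor/Ni-chelate acceptor beads 10 ug/mL final, 20 min dark; AlphaScreen read.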
L3MBTL1 inh – L3MBTL1 (human) inhibition | Q9Y468 | AlphaScreen L3MBTL1–H3K9me1 peptide binding | Potency, µM (top dose mostly 57.1 µM), for the others: top-dose activity, negative = inhibition, most hits filed as inhibitors | actives 0.66% (n = 230,000) | AID 485360; further: on the % scale 0 is the no-effect control and ±100 the full control effect; nearly all actives have a fitted effect of over 60% in size
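AlphaScreen assay: L3MBTL1 (50 nM final) was preincubated 30 min at room temperature with biotinylated H3(1-15)K9me1 peptide (75 nM final), then 30 min with library compounds; streptavidin donor and nickel chelate acceptor beads (10 ug/mL final) added, 30 min dark.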
JMJD2A Tudor – inhibitors of human JMJD2A Tudor domain | O75164 | AlphaScreen JMJD2A-Tudor / H3K4me3 peptide binding | Potency, µM (top dose mostly 114 µM), for inactives: at the highest dose activity change, negative = inhibition, actives largely listed as inhibitors | actives 4.4% (n = 390,000); further: on the % scale 0 is the no-effect control and ±100 the full control effect; nearly all actives have a fitted effect of over 50% in size
Sfp inh – blocks B. subtilis Sfp PPTase activity; Biochemical Sfp PPTase activity, qHTS; actives 3.5% (n = 310,000); Potency, µM, inactives show largest response in the series, negative = inhibition, usual class: inhibitors;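 further: the enzyme is Sfp with the accession as filed and its product quenches rhodamine fluorescence; 0% = enzyme reaction without inhibitor and -100% = no enzyme wells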
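Buffer: 50 mM Hepes-Na pH 7.6, 10 mM MgCl2, 0.01% Nonidet P-40, 0.01% BSA. Enzyme 15 nM, pre-exposed to compound 15 min; substrates then added and fluorescence change tracked over 30 min.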
HP1b chromo inh – inhibitors of HP1-beta chromodomain binding to methylated histone tails; Potency, µM (highest dose often 114 µM), for the others: top-dose activity change, negative = inhibition, usual class: inhibitors; AlphaScreen HP1-beta / biotin-H3K9me3 peptide binding; P83916; actives 0.56% (n = 390,000); further: nearly all actives have a fitted effect of over 70% in size
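AlphaScreen: HP1-beta (50 nM) preformed 30 min with biotin-H3(1-18)K9me3 peptide (50 nM) in PBS pH 7.4, 0.01% Tween-20. Compound added for 30 min at RT, then streptavidin donor/nickel chelate acceptor beads (10 ug/mL) for 30 min.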
G9a block – G9a (human) methyltransferase inhibition; G9a H3K9 monomethylation, AlphaScreen, 2 h; actives 8.8% (n = 350,000); Potency, µM (series often up to 102 µM), for the others: top-dose activity, negative = inhibition, usual class: inhibitors; further: on the % scale 0 is the no-effect control and ±100 the full control effect; nearly all actives have a fitted effect of over 75% in size
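Readings reflect AlphaScreen signal from monomethyl-H3K9 antibody detection. HMT at 20 nM; substrate b-H3K9 500 nM; cofactor SAM 20 uM; 2 h RT reaction; compounds tested as titrations in qHTS with 15 min preincubation.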
* marks the source's active call; other numbers are inactive results; u = inconclusive; x = not tested or not shown; [ ] = dose if it differs, or a comment. The call rests on the fitted dose curve; in most records, active means well fitted curve in the direction sought with a large enough effect; inconclusive means small, poorly fitted or top-dose-only effect, or another doubt; inactive means no such curve, though single readings can be large; an effect the other way counts as inactive or inconclusive. Potency means the concentration at half of the fitted maximal effect.

SMILES	BAZ2B block	L3MBTL1 inh	JMJD2A Tudor	Sfp inh	HP1b chromo inh	G9a block
COc1ccc(S(=O)(=O)N2CCCOC2CNC(=O)C(=O)NCCCn2ccnc2)cc1 (stereo not given)	79.4µM*	5.1%	-12.5%	17.5%	20.5%	6.3%
CCc1ccc2[nH]c(=O)c(C(c3nnnn3CC3CCCO3)N3CCCc4ccccc43)cc2c1 (stereo not given)	50.1µM*	x	u	8.91µM*	-15.7%	u
CC[C@H](C)[C@H](NC(=O)CNC(=O)[C@H](CCCNC(=N)N)NC(=O)CNC(=O)[C@@H](NC(=O)[C@H](Cc1ccc(O)cc1)NC(=O)[C@H](Cc1c[nH]c2ccccc12)NC(=O)[C@H](C)NC(=O)[C@@H]1CCCN1C(=O)[C@H](CC(N)=O)NC(=O)[C@@H](NC(=O)[C@H](CC(=O)O)NC(=O)[C@@H]1CCCN1C(=O)[C@@H](N)[C@@H](C)O)[C@@H](C)CC)[C@@H](C)O)C(=O)N[C@@H](CCCNC(=N)N)C(=O)N1CCC[C@H]1C(=O)N[C@H](C(=O)NCC(=O)N[C@@H](CCCNC(=N)N)C(=O)N[C@@H](Cc1ccccc1)C(N)=O)C(C)C	x	x	x	13.1%	x	x
COc1cc(/C=C2/C(=O)NN(c3ccc(C)c(Cl)c3)C2=O)cc([N+](=O)[O-])c1O	31.6µM*	x	u	3.8%	-18.0%	11.2µM*
COc1cc(C(=O)CSc2nccn2C)cc(OC)c1OC	2.0%	x	-11.3%	-10.6%	-6.0%	-19.4%
CCOC(=O)c1c(N)sc2c(OC)c(Br)ccc12	14.5%	x	2.5%	-9.4%	38.8%	14.4%[59 µM]
Cc1ccc(C)c(Cn2c(=O)n(Cc3ccccc3)c(=O)c3sc4ccccc4c32)c1	-19.0%	x	0.3%	x	43.3%	16.5%[59 µM]
COc1ccccc1CNC(=O)c1ccc(CSc2nc3ccncc3n2Cc2ccccc2C)cc1	-3.8%	x	-21.5%	x	14.5%	u
CCOc1ccc(NC(=S)N(CCc2c(C)[nH]c3ccc(C)cc23)Cc2ccco2)cc1	-6.4%	-14.6%	u	9.3%	-4.3%	70.8µM*
Cc1ccc(NC(=O)C(Cc2ccccc2)NS(=O)(=O)c2ccc3c(c2)c(=O)n(C)c(=O)n3C)cc1 (stereo not given)	u	x	-12.5%	x	-0.9%	-19.0%[59 µM]
CCc1ccc(/C=C/C(=O)c2cc(Br)ccc(=O)c2O)cc1	44.7µM*	x	79.4µM*	14.1µM*	u	u
O=C(O)C1OC(C(=O)O)C(C(=O)O)C1C(=O)O (stereo not given)	x	x	20µM*	x	-13.1%	x
CCc1ccc(OCC(=O)NN2Cc3ccccc3C2=N)cc1	-13.4%	3.5%	1.4%	17.4%	20.2%	44.7µM*
COc1ccc(OC)c(NC(=O)Cn2c(=O)n(CC3CCCO3)c(=O)c3cc(OC)c(OC)cc32)c1 (stereo not given)	-26.7%	-7.1%	-19.3%	17.1%	15.1%	-1.5%
Cc1onc(-c2ccccc2Cl)c1C(=O)Nc1nn[nH]n1	79.4µM*	7.0%	56.2µM*	-8.2%	19.3%	-6.7%[59 µM]
COCCCN(C(=S)Nc1cc(Cl)cc(Cl)c1)C(C)c1ccccn1 (stereo not given)	3.9%	x	36.1%	25.1µM*	36.1%	u
Cn1c2ccccc2c2cc(/C=N/NC(=O)c3cc(O)ccc3O)ccc21	44.7µM*	x	31.6µM*	-22.0%	u	39.8µM*
CCc1ccccc1NC(=O)c1nc2nc(C)cc(C(F)F)n2n1	-1.0%	x	1.7%	x	28.3%	11.0%[59 µM]
O=C(CSc1cn(CCNC(=O)c2ccccc2F)c2ccccc12)Nc1ccc(F)cc1	-13.9%	x	4.1%	x	41.7%	7.4%[59 µM]
Cc1ccc(-n2c(SCC(=O)NCc3ccccc3)nc3n[nH]c(C)c3c2=N)cc1Cl	-7.7%	x	-12.5%	x	8.0%	-21.6%[59 µM]
COc1cc(OC)cc(C(=O)Nc2ccc(C(=O)Nc3ccccc3OC)cc2)c1	x	-2.0%	-10.3%	x	8.5%[57 µM]	x
C=CCn1c(Cc2cccs2)nnc1SCC(=O)c1cccc(Br)c1	-7.1%	-3.7%	-25.2%[57.1 µM]	-1.8%	29.3%	31.6µM*
c1ccc(CC2CCN(Cc3ccccn3)CC2)cc1	50.1µM*	-4.6%	7.94µM*	2.7%	u	x
Cc1cn2c(=O)c(S(=O)(=O)NCc3ccc(F)cc3)c(C)nc2s1	0.4%	x	4.8%	x	49.4%	6.3%[59 µM]
N#CCCn1cc(C(=O)CN2C(=O)C(=O)N(C3CCCC3)C2=O)c2ccccc21	-5.0%	-11.6%	-14.6%	x	-1.9%	50.1µM*
SMILES	BAZ2B block	L3MBTL1 inh	JMJD2A Tudor	Sfp inh	HP1b chromo inh	G9a block
COc1ccc(C(C)(C)C)cc1NC(=O)CNc1cccc2ccccc12	u	-14.7%	44.7µM*	33.3%	u	u
O=C(c1n[nH]c2ccccc12)N1CCCCC1	-2.1%	11.4%	0.7%	15.8%	42.1%	-10.4%
Cc1ncc(CSSCc2cnc(C)c(O)c2CO)c(CO)c1O	x	x	x	11.5%	x	6.2%[59 µM]
CN1CCN(C2=C(Cl)C(=O)C(c3cnc(N4CCCCC4)s3)=C(Cl)C2=O)CC1	12.7%	-24.7%	4.47µM*	-9.7%	u	8.9%[59 µM]
CCCCOc1ccc(Nc2cc(Cl)ccc2C(=O)O)cn1	70.8µM*	x	u	9.9%	-30.5%	30.1%[0.501 µM]
CN1CCN(C=NC2=NN(c3cccc(C(F)(F)F)c3)CC2)CC1	u	-5.6%	u	-9.4%	u	2.82µM*
O=C(c1c(F)c(F)c(F)c(F)c1F)N1CCN(c2cccc(C(F)(F)F)c2)CC1	0.0%	u	14.1µM*	-17.8%	u	u
Cc1cc(C)cc(OCC(=O)OC(C)C(=O)Nc2ccc(Cl)cn2)c1 (stereo not given)	24.4%	9.6%	11.1%	x	64.5%	u
CC(C(=O)O/N=C(\N)c1ccccn1)c1ccc([N+](=O)[O-])cc1 (stereo not given)	56.2µM*	x	-7.1%	2.8%	26.6%	u
COc1cc(/C=N/n2c(-c3ccccc3)n[nH]c2=S)ccc1O	-2.0%	-12.2%	5.01µM*	13.7%	3.9%	2.24µM*
CNC(=O)c1cc(Nc2nnc(-c3ccc(C)c(S(N)(=O)=O)c3)c3ccccc23)ccc1OC	-5.1%	x	-2.8%	1.3%	18.7%	-3.4%
O=C(O)c1ccc(Sc2nnc(-c3cccc(Br)c3)o2)c([N+](=O)[O-])c1	-37.8%	x	-1.6%	0.1%	10.1%	50.1µM*
CCCCn1c(N)c(N(CC)C(=O)c2ccc(C#N)cc2)c(=O)[nH]c1=O	1.9%	x	-2.1%	-2.6%	32.1%	50.1µM*
Cc1ccc(NC(=O)c2ccc(=O)[nH]c2)cc1S(=O)(=O)N1CCCCCC1	x	3.3%	-2.1%	x	30.1%	x
COc1cccc(C(c2nnnn2Cc2ccco2)N2CCN(Cc3ccccc3)CC2)c1OC (stereo not given)	50.1µM*	-19.3%	-10.5%	-26.2%	28.1%	-31.7%[12.7 µM]
CC(=O)c1ccc(N2CCN(Cc3nc4ccccc4[nH]3)CC2)cc1	-20.3%	x	-21.2%	10.4%	28.1%	39.4%
O=S(=O)(NCCc1csc2nc(-c3ccccc3)nn12)c1cccs1	4.6%	x	-2.9%	x	41.7%	7.7%[59 µM]
O=C(NCCS(=O)(=O)N1CCN(c2cccc(Cl)c2)CC1)C(c1ccccc1)c1ccccc1	-2.9%	x	-0.6%	x	24.5%[57 µM]	6.9%[59 µM]
